Results taken from PubChem BioAssay.
Calls of active or inactive are those of the source. Unless noted, the rule behind the calls is not given here.

What was measured:
[1] = resazurin metabolic signal in HepG2 cells – cell-based, resazurin fluorescence, 24 h, PK04 Diversity Set, profiling panel (AID 1172); details: HepG2 viability, higher = more signal; note: test concentration not given here
[2] = budding yeast growth changes without added modifier – OD600, strain BY4716, 24 h, basal condition, primary screen (AID 1173); details: S. cerevisiae BY4716 growth, OD600, 24 h; higher = more signal, called active from +8 up or from −8 down
[3] = viability profiling in MM1S myeloma cells – cell-based, resazurin fluorescence, basal, 24 h, PK04 Diversity Set, profiling panel (AID 1174); details: higher = more signal, called active from +8 up or from −8 down;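 note: MM1S multiple myeloma cell line; test concentration not given here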
[4] = target: Dihydroorotate dehydrogenase (quinone), mitochondrial (Plasmodium falciparum (isolate 3D7)) (UniProt Q08210); assay: inhibition of P. falciparum DHODH – biochemical, C-terminal His tag, absorbance 600 nm, primary screen (AID 1175); details: PfDHODH enzyme, DCIP absorbance 600 nm; higher = more signal, called active from +8 up or from −8 down;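 note: recombinant parasite enzyme with a five histidine tag at its C terminus; test concentration not given here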
Dihydroorotate dehydrogenase (quinone), mitochondrial (Plasmodium falciparum (isolate 3D7)), sequence (Q08210 whole entry, looked up): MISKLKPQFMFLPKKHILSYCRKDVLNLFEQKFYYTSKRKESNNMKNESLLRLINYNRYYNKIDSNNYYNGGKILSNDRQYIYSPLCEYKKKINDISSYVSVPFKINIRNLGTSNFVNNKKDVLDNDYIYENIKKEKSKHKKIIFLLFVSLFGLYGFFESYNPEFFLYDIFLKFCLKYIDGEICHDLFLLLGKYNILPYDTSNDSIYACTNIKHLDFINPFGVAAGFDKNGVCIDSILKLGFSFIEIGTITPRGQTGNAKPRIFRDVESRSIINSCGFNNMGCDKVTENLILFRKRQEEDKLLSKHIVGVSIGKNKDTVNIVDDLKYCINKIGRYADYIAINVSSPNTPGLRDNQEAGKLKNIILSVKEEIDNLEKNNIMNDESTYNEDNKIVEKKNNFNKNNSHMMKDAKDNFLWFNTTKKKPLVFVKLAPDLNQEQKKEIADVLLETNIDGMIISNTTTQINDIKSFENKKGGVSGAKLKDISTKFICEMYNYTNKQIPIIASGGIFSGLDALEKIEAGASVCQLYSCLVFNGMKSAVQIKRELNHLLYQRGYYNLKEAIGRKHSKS

[5] = inhibition of PAO1 biofilm formation – strain PAO1, LB-PBS medium, absorbance 600 nm, primary screen (AID 1176); note: test concentration not given here; details: P. aeruginosa PAO1 growth/biofilm, A600, 12 h; higher = more signal
[6] = growth modulation of vineyard yeast isolate – strain RM11-1a, OD600, basal, 24 h, primary screen (AID 1177);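 note: cultures grown under basal conditions with no added stressor; test concentration not given here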; details: S. cerevisiae RM11-1a growth, OD600, 24 h; higher = more signal, called active from +8 up or from −8 down
[7] = growth of efflux-deficient E. coli DRC39 – strain DRC39, OD650, 24 h, E. coli filamentation inducers, primary screen (AID 1178);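 note: growth measured as culture turbidity by optical density at 650 nm; test concentration not given here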; details: E. coli DRC39 acrAB, higher = more signal, called active from +8 up or from −8 down
[8] = growth of efflux-deficient E. coli DRC39 – strain DRC39, OD650, 48 h, E. coli filamentation inducers, primary screen (AID 1179);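 note: screen aims at cell division blockers that make cells filament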; details: E. coli DRC39 delta-acrAB growth, higher = more signal, called active from +8 up or from −8 down
[9] = viability profiling in RPMI8226 myeloma cells – cell-based, resazurin fluorescence, basal, 24 h, PK04 Diversity Set, profiling panel (AID 1180); details: higher = more signal;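 note: RPMI8826 multiple myeloma cell line at 5000 cells per well; test concentration not given here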
[10] = target: E3 ubiquitin-protein ligase XIAP (Homo sapiens) (UniProt P98170); assay: small molecules binding XIAP protein – biophysical, small-molecule microarray, fluorescence 635 nm, primary screen (AID 1181); details: higher = more signal;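 note: score merges 667 nm emission and signal to noise over triplicate slides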
E3 ubiquitin-protein ligase XIAP (Homo sapiens), sequence (P98170 whole entry, looked up): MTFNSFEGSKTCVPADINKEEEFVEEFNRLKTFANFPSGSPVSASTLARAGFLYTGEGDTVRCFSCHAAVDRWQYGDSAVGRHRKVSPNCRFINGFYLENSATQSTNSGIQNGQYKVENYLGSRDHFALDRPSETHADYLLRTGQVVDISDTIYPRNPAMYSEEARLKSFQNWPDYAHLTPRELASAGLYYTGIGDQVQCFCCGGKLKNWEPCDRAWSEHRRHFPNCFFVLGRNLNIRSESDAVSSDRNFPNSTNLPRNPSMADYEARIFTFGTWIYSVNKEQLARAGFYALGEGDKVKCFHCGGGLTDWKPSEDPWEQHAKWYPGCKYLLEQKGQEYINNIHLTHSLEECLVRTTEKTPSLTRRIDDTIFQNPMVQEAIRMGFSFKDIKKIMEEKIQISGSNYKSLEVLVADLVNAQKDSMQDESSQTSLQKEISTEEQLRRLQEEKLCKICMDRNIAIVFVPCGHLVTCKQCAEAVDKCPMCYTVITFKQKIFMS

SMILES | z-score [1] | z-score [2] | z-score [3] | composite z-score [4] | z-score [5] | z-score [6] | z-score [7] | z-score [8] | z-score [9] | composite z-score [10]
C[N+](C)(C)CCCCCCNC(=O)[C@H]1C[C@H]2C(=O)N3CCC[C@H]3C(=O)N2[C@H]1c1ccc(O)cc1 | 0.202 | -0.652 (inactive) | 0.488 (inactive) | -2.18 (inactive) | 2.48 (inactive) | -0.201 (inactive) | -0.834 (inactive) | -1.15 (inactive) | -0.603 | 0.127
O=C1OCC=C[C@H]2OC34C=CCN(c5ccc(Cl)cc5)C(=O)[C@H]3N(CCCCCCO)C(=O)[C@@H]4[C@@H]12 (stereo not given in full) | 0.82 | -0.69 (inactive) | 0.975 (inactive) | -1.47 (inactive) | -0.497 (inactive) | -0.146 (inactive) | 0.571 (inactive) | 0.916 (inactive) | 1.01 | -0.138
COc1c(C)cc(-c2cc3c(c(-c4ccc(Oc5ccccc5)cc4)n2)[Si](C(C)C)(C(C)C)OC3)cc1C | -0.566 | 2.09 (inactive) | -0.391 (inactive) | 0.567 (inactive) | 1.18 (inactive) | 1.19 (inactive) | -0.227 (inactive) | -0.707 (inactive) | -0.155 | -0.187
CCC[C@@H]1C=C(C(=O)O)[C@H](c2ccc(C)cc2)N1S(=O)(=O)c1ccc(C)cc1 | -0.795 | 0.0188 (inactive) | -0.522 (inactive) | -0.0451 (inactive) | 0.89 (inactive) | -0.213 (inactive) | -0.591 (inactive) | 0.0595 (inactive) | -2.01 | 0.22
C=CCC(OC(C)=O)[C@@H]1[C@@H](N(Cc2cccc3ccccc23)C(=O)c2ccc(C)cc2)c2cc(OCCCO)ccc2N1C(=O)Cc1ccc(OC)cc1 (stereo not given in full) | 1.36 | -2.29 (inactive) | 0.641 (inactive) | -1.6 (inactive) | 0.0186 (inactive) | -1.25 (inactive) | 1.59 (inactive) | 1.98 (inactive) | -0.203 | -0.086
CC(C)(C)OC(=O)CC[C@@]1(C(=O)O)N=C(c2ccc(OCCCO)cc2)O[C@@H]1c1ccccc1N=[N+]=[N-] | 0.166 | 0.523 (inactive) | -0.789 (inactive) | 0.0016 (inactive) | 0.659 (inactive) | 0.0589 (inactive) | 0.428 (inactive) | 0.367 (inactive) | -0.105 | -0.187
C=CC[C@@]1(C(=O)NCC(O)CO)N=C(c2ccc(OCCCO)cc2)O[C@@H]1c1ccccc1N=[N+]=[N-] (stereo not given in full) | 0.896 | -0.965 (inactive) | -0.12 (inactive) | -0.269 (inactive) | -0.0709 (inactive) | 0.0157 (inactive) | 1.69 (inactive) | 1.29 (inactive) | -0.274 | 0.0049
COc1cc2c(cc1O)C(C)N(Cc1cccc(OC(F)(F)F)c1)CC2 (stereo not given) | 0.177 | -0.713 (inactive) | -1.33 (inactive) | -1.44 (inactive) | -0.255 (inactive) | 0.279 (inactive) | 0.506 (inactive) | 0.324 (inactive) | -0.622 | 0.427
CCC(CC)C(O)C1C=CC2C(=O)N(c3ccccc3)C(=O)C2N1Nc1ccc(C#N)cc1 (stereo not given) | -0.813 | -0.174 (inactive) | -0.253 (inactive) | -1.69 (inactive) | 1.55 (inactive) | -0.358 (inactive) | -0.698 (inactive) | 0.133 (inactive) | -0.308 | -0.101
CC(C)Cc1ccc(CN2CC[C@@H](NS(=O)(=O)c3ccccc3)C2)cc1 | -0.788 | -14.2 (active) | -1.73 (inactive) | -0.371 (inactive) | -0.0126 (inactive) | -1.21 (inactive) | -20.5 (active) | -19.9 (active) | -1.03 | -0.178
[N-]=[N+]=Nc1ccccc1[C@@H]1OC(c2ccc(OCCCO)cc2)=N[C@]1(CCS(=O)(=O)c1ccccc1)C(=O)N1CCOCC1 | -0.167 | 0.907 (inactive) | -0.638 (inactive) | 1.56 (inactive) | 0.507 (inactive) | 1.9 (inactive) | -0.311 (inactive) | 0.0945 (inactive) | -1.19 | 0.182
CC(C)NC(=O)[C@@]1(Cc2ccccc2I)c2ccccc2C(=O)N(Cc2ccccc2)[C@H]1c1ccc(CO)cc1 | 0.255 | -0.659 (inactive) | -0.329 (inactive) | 0.799 (inactive) | 0.972 (inactive) | -0.0378 (inactive) | -0.24 (inactive) | -0.324 (inactive) | -0.211 | -0.0023
[N-]=[N+]=NCc1ccccc1[C@@H]1OC(c2ccc(OCCCO)cc2)=N[C@]1(Cc1ccccc1N=[N+]=[N-])C(=O)NCc1ccccc1 | 0.206 | 1.15 (inactive) | -0.0978 (inactive) | 0.139 (inactive) | 0.603 (inactive) | 1.27 (inactive) | -0.954 (inactive) | -1.96 (inactive) | -1.46 | 0.0852
Cc1ccc(F)cc1S(=O)(=O)N[C@@H]1CCN(Cc2ccc(-c3ccccc3)cc2)C1 | -0.603 | -19.1 (active) | -3.27 (inactive) | -0.427 (inactive) | 0.425 (inactive) | -22.4 (active) | -20.5 (active) | -20 (active) | -2.16 | 0.0368
Cc1ccc([C@H]2[C@H](C(=O)O)[C@H](Sc3ccccc3)[C@@H](C(C)C)N2S(=O)(=O)c2ccc(C)cc2)cc1 | -1.15 | -0.138 (inactive) | -0.498 (inactive) | 0.184 (inactive) | 0.0362 (inactive) | -0.528 (inactive) | -1.44 (inactive) | -0.292 (inactive) | -1.39 | 0.603
O=C1C2C=CC(C(O)c3ccc(-c4ccccc4)s3)N(n3cnnc3)C2C(=O)N1Cc1ccccc1 (stereo not given) | -0.295 | 1.07 (inactive) | -0.559 (inactive) | 0.267 (inactive) | 0.092 (inactive) | 0.766 (inactive) | -0.27 (inactive) | -0.0301 (inactive) | -0.259 | 0.296
[N-]=[N+]=NCc1ccccc1[C@H]1OC(c2ccc(OCCCO)cc2)=N[C@@]1(CCS(=O)(=O)c1ccccc1)C(=O)N1CCOCC1 | -0.0894 | 0.798 (inactive) | -0.306 (inactive) | 0.274 (inactive) | 0.631 (inactive) | 0.686 (inactive) | 0.186 (inactive) | -0.109 (inactive) | -0.8 | -0.309
C=C(COC)C(=O)CC[C@H](OC(C)=O)c1cccc(OCCO)c1 | -1.32 | -0.764 (inactive) | -0.854 (inactive) | -0.859 (inactive) | -0.73 (inactive) | -0.496 (inactive) | -1.03 (inactive) | -0.639 (inactive) | -1.27 | 0.0346
COc1ccc(C(O)C2C=CC3C(=O)NC(=O)C3N2Nc2ccccn2)cc1OCc1ccccc1 (stereo not given) | -0.8 | 0.481 (inactive) | -0.581 (inactive) | 1.58 (inactive) | 1.48 (inactive) | 0.18 (inactive) | -0.855 (inactive) | 0.145 (inactive) | -1.87 | 0.578
CC(C)NC(=O)[C@@H]1c2ccccc2C(=O)N(Cc2ccccc2Cl)[C@H]1c1ccc(CO)cc1 | 1.6 | -0.197 (inactive) | -0.27 (inactive) | 0.233 (inactive) | 0.183 (inactive) | 0.358 (inactive) | 0.696 (inactive) | 0.661 (inactive) | 0.131 | 0.103
CN(C)C(=O)[C@]1(CCC(=O)OC(C)(C)C)N=C(c2ccc(OCCCO)cc2)O[C@@H]1c1ccccc1N=[N+]=[N-] | 1.49 | 0.192 (inactive) | -0.556 (inactive) | 0.565 (inactive) | -0.758 (inactive) | 1.61 (inactive) | 0.752 (inactive) | 0.701 (inactive) | 0.407 | 0.0317
CCOC(=O)C1=C[C@@H](C(C)C)N(S(=O)(=O)c2ccc(C)cc2)[C@H]1c1ccc(C(C)C)cc1 | 0.346 | 1.05 (inactive) | 0.52 (inactive) | -1.11 (inactive) | -0.281 (inactive) | 0.55 (inactive) | -0.558 (inactive) | 0.399 (inactive) | 0.548 | -0.192
O=C1C=CC(=O)[C@@H]2CC(COc3ccccc3)=C3[C@@H](CCc4ccccc4)OB(O)C[C@@H]3[C@H]12 | -0.814 | -6.89 (inactive) | -0.971 (inactive) | -2.68 (inactive) | 0.212 (inactive) | -0.234 (inactive) | -0.569 (inactive) | -0.422 (inactive) | -0.664 | 0.0767
